An excerpt weighted towards active compounds, which were near 3.3% of everything screened.
VACV Venus inh: qHTS for Stage-Specific Inhibitors of Vaccinia Orthopoxvirus: Venus Reporter Primary qHTS; Vaccinia virus Venus reporter expression, fluorescence; hit rate 0.46% among 330,000; AID 720580, 2013; Potency, µM (top dose mostly 36.5 µM), usual class: inhibitors; calls by dose curve; tested in A549 cells; also: nearly all actives have a fitted effect of over 30% in size
VACV mCherry inh: qHTS for Stage-Specific Inhibitors of Vaccinia Orthopoxvirus: mCherry Reporter Primary qHTS. Potency, µM (doses to about 36.5 µM), actives largely listed as inhibitors. Vaccinia virus mCherry reporter infection, fluorescence. hit rate 0.63% among 310,000; calls by dose curve; tested in A549 cells; also: nearly all actives have a fitted effect of over 35% in size
HCV inh: qHTS Assay for Inhibitors of Hepatitis C Virus (HCV); Huh7.5.1 HCVcc-Cre infection, luciferase reporter, 44 h; Potency, µM (titrated, usually from 41.8 µM), usual class: inhibitors; hit rate 3.4% among 340,000; active = well fitted inhibition curve with a large enough effect; inconclusive = small, poorly fitted or top-dose-only effect, or another doubt; inactive = no such curve, though single readings can be large or run the other way
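Cells (1,000/well) were plated 4 h before compound, then infected with HCVcc-Cre virus (~0.5 moi). After 44 h further culture, infection was read as luciferase luminescence following a 15 min substrate incubation at room temperature.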
Of the large screens only hits and unclear results are named; the others gave an inactive call.

O=C(N/N=C/c1ccsc1)c1ccc2c(c1)OCO2	none
C1NNCC12CNNC2	none (no result: HCV inh)
CCN(CC)CCNC(=O)CSc1c2c(nc3cc(Cl)ccc13)CCCC2	HCV inh 10µM
COc1ccc(Br)cc1C(=O)Nc1cccc2ncccc12	HCV inh 10µM (no result: VACV Venus inh, VACV mCherry inh)
CC(=O)c1ccc(NC(=O)C2CCC(CNS(=O)(=O)c3ccc4c(c3)CCCC(=O)N4)CC2)cc1 (stereo not drawn)	none (no result: HCV inh)
COc1ccc(NC(=O)C2CCCN(S(=O)(=O)c3ccc(F)cc3)C2)cc1 (stereo not drawn)	none (no result: HCV inh)
CCOc1ccc(-c2cc(C(=O)NCCCN3CCN(CC)CC3)c3ccccc3n2)cc1	HCV inh 8.9µM (no result: VACV Venus inh, VACV mCherry inh)
CCOc1ccc(-c2cc(C(=O)NCCCn3ccnc3)c3ccccc3n2)cc1	none (no result: VACV Venus inh, VACV mCherry inh)
Nc1ncn(C(=S)Nc2ccccc2)n1	none
CCOC(=O)c1c(NC(=O)c2ccc(S(=O)(=O)N3CCC(C)CC3)cc2)sc2c1CCN(CC)C2	VACV Venus inh inconclusive (no result: HCV inh)
CC1(C)C(=O)C=C[C@]2(C)C1CC(=O)[C@]1(C)C2CC[C@@]2(C)C(c3ccoc3)OC(=O)C3O[C@@]321 (stereo partly drawn)	none (no result: HCV inh)
CC(=O)c1c(C)[nH]c(C(=O)Nc2cccc(C)n2)c1C	none (no result: VACV Venus inh, VACV mCherry inh)
CCC1CCc2sc(C(=O)NC3CCN(Cc4ccccc4)CC3)cc2C1 (stereo not drawn)	HCV inh 10µM
CCOC(=O)Cc1c(C)c2ccc(N(CC)CC)cc2oc1=O	HCV inh 10µM
COc1ccc(NC(=O)C2=C(C)Nc3nc(SCc4ccccc4)nn3C2c2cc(OC)ccc2OC)cc1 (stereo not drawn)	none (no result: HCV inh)
COc1ccc(NC(=O)C2(c3ccc(NC(=O)c4ccc(OC(C)=O)cc4)cc3)CCCC2)cc1	none (no result: VACV Venus inh, VACV mCherry inh)
CC(C)c1nc(N2CCN(C(=O)c3ccco3)CC2)c2c3c(sc2n1)CCCC3	HCV inh 22.4µM
COc1ccc(-c2nn(-c3ccccc3)cc2C(=O)N/N=C/c2ccc([N+](=O)[O-])o2)cc1	none
COCc1c(C(=O)N2CCN(c3ccccc3)CC2)cnn1-c1nccc(-c2ccco2)n1	none (no result: HCV inh)
Cc1cnc(-n2ncc(C(=O)NCC(C)(C)N3CCOCC3)c2C)nc1-c1cccs1	none (no result: HCV inh)
CNC(=O)C(=O)NCCN1CCN(S(=O)(=O)c2ccc3ccccc3c2)CC1	none (no result: VACV Venus inh, VACV mCherry inh)
Cn1c(=O)n(CCc2ccccc2)c(=O)c2c1nc1n2CCCN1CCc1ccccc1	HCV inh inconclusive (no result: VACV mCherry inh)
COc1ccc(C2CC(c3ccccc3)=NN2c2ccc(S(N)(=O)=O)cc2)cc1 (stereo not drawn)	VACV mCherry inh inconclusive, HCV inh inconclusive
COc1ccccc1CCN1CCCC(CN(C)C(=O)c2ccoc2)C1 (stereo not drawn)	none (no result: VACV Venus inh, VACV mCherry inh)
CCOc1ccc(CN(C)C(=O)CCc2ccc(S(=O)(=O)N3CCCCCC3)cc2)cc1	HCV inh 4µM (no result: VACV Venus inh, VACV mCherry inh)
Cc1oc2cc3oc(=O)c(CCC(=O)NCCCN4CCOCC4)c(C)c3cc2c1C	HCV inh 1.6µM
CC(=O)c1cn(CCCOc2ccccc2)c2ccccc12	HCV inh 7.08µM
COc1ccccc1NC(=O)C(=O)NCCC1CCCCN1S(=O)(=O)c1cccs1 (stereo not drawn)	HCV inh inconclusive
CCC(=O)N(CCC(c1ccc(C)cc1)c1ccco1)Cc1ccco1 (stereo not drawn)	HCV inh 11µM
CCOc1ccccc1N1CCN(CC(=O)Nc2ccnn2C2CCCC2)CC1	HCV inh 13µM (no result: VACV Venus inh, VACV mCherry inh)
CCCCN(C(=O)CSc1nnc(Nc2ccc(C)c(C)c2)s1)c1c(N)n(Cc2ccccc2)c(=O)[nH]c1=O	VACV Venus inh inconclusive, VACV mCherry inh inconclusive, HCV inh 10µM
O=[N+]([O-])c1ccc(/C=C/c2cc(Cl)nc3ccccc23)cc1	none (no result: HCV inh)
c1cc2ccc3ccc(CN4CCOCC4)c4ccc(c1)c2c34	HCV inh 10µM
COc1cccc(N2CCN(C(=O)c3ccc4c(=O)n(CCc5ccccc5)c(=O)[nH]c4c3)CC2)c1	none (no result: HCV inh)
CCCOc1cccc(C2C(C(=O)c3cccs3)=C(O)C(=O)N2Cc2cccnc2)c1 (stereo not drawn)	none
Cc1ccc(NC(=O)Cn2c(-c3cncs3)nc3ccccc32)c(Br)c1	none (no result: HCV inh)
CCc1cc2c(=O)[nH]c(-c3ccccn3)nc2s1	VACV Venus inh inconclusive, VACV mCherry inh 2.82µM, HCV inh inconclusive
CCOC(=O)c1ccc(NC(=O)Cn2cc(C(=O)c3ccc(Cl)cc3)c(=O)c3ccc(C)nc32)cc1	none (no result: HCV inh)
Cc1cc(NCCCN)nc(-c2ccccc2O)n1	HCV inh 10µM (no result: VACV mCherry inh)
O=C(Nc1ccc(S(=O)(=O)NCc2cccnc2)cc1)c1ccccc1Cl	HCV inh 8.9µM
CC(C)(C)c1ccc(N2C(=O)CSC2c2cccnc2)cc1 (stereo not drawn)	none
CC(NC(=O)c1cccnc1)c1nnc2n1CCN(Cc1ccc(-c3ccccc3)cc1)CC2 (stereo not drawn)	none (no result: HCV inh)
CC(=O)Nc1nc(C)nc(-c2ccccc2OC(C)=O)n1	HCV inh inconclusive
O=C(N/N=C/c1cc(Br)cc(Cl)c1O)c1ccc2c(c1)OCO2	VACV Venus inh inconclusive, VACV mCherry inh inconclusive, HCV inh 12.6µM
CCC(=O)N(CCC(c1ccco1)C(C)C)Cc1ccccc1 (stereo not drawn)	none
COC(=O)CN1C(=O)CSc2ncccc21	none (no result: VACV mCherry inh)
N#Cc1ccccc1Sc1ccccc1C(=O)Nc1ccc2ccccc2c1	VACV mCherry inh inconclusive, HCV inh inconclusive
O=C(N/N=C\c1c(O)ccc2ccccc12)c1ccc(Cn2cccn2)o1	VACV Venus inh inconclusive, VACV mCherry inh 4.5µM, HCV inh inconclusive
COc1ccc(Cl)cc1N1C(=O)[C@@H]2C[C@H]1CN2Cc1nc2ccccc2nc1C	none (no result: HCV inh)
CCOC(=O)c1cccc(-n2nnc3c(sc4nc(C)c(Br)c(C)c43)c2=O)c1	none (no result: HCV inh)
CC(C)Oc1ccc(C(=O)OCC(=O)NC2CCCCCC2)cc1	HCV inh 11µM (no result: VACV Venus inh, VACV mCherry inh)
CSCCC(NC(=O)c1ccccc1)C(=O)O (stereo not drawn)	none
CCC(CO)NCc1ccc(OCC(=O)Nc2cccc(C(F)(F)F)c2)c(OC)c1 (stereo not drawn)	HCV inh inconclusive
COc1cc(/C=C/c2ccc3cccc([N+](=O)[O-])c3n2)ccc1OCC#N	VACV mCherry inh inconclusive, HCV inh 4.5µM
Cc1ccc(Nc2nc(CSc3nnc(-c4cccnc4)n3-c3ccccc3C)cs2)cc1	VACV mCherry inh inconclusive, HCV inh 31.6µM
Cc1cccc2c1-c1sc(C(=O)Nc3nccs3)cc1CO2	HCV inh inconclusive
CCOC(=O)c1ccc2[nH]c(C)c(C)c2c1	none (no result: VACV mCherry inh)
O=c1nc2sc3ccccc3n2c(=O)n1-c1ccc(Cl)c(Cl)c1	none (no result: HCV inh)
CCN(Cc1cccc(S(=O)(=O)O)c1)c1ccc(C(=C2C=CC(=[N+](CC)Cc3cccc(S(=O)(=O)O)c3)C=C2)c2ccccc2S(=O)(=O)[O-])cc1	VACV mCherry inh inconclusive (no result: HCV inh)
COc1ccc(CCNC(=O)CCc2c(C)nc3cc(-c4ccccc4)nn3c2C)cc1OC	none (no result: HCV inh)
Cc1cccc(C(=O)NCC(c2cccs2)S(=O)(=O)c2cccs2)c1 (stereo not drawn)	none (no result: HCV inh)
Cc1ncc2c(c1CNC(=O)c1ccsc1)CCN(C(=O)c1c(F)cccc1Cl)C2	none (no result: HCV inh)

Compound activity (PubChem)
